Shown are actives, neighbours in structure and some others; about 1.7% of the full set was active somewhere.
Fh CTSL1 inh: blocks F. hepatica cathepsin L1 in PFM18AAP counter-screen | recombinant F. hepatica cathepsin L1, Z-Leu-Arg-MCA fluorescence | actives 0.49% (n = 300,000) | inhibition, % at 5.96 µM;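 active = inhibition above the mean of all tested compounds plus 3 SD, set per screening campaign, cut at about 17% in these data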;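 also: 0% = plate median of test compound wells and 100% = 1 µM Z-Phe-Ala-diazomethylketone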
LANA-H2A inh: blocks KSHV LANA binding to histone H2A/H2B | Q9QR71 | cell-free LANA-H2A/H2B peptide, fluorescence polarization | inhibition, % (concentration not given with the values) | actives 0.6% (n = 320,000) | AID 2629; in the data active = inhibition mostly above about 10%, no sharp cut-off; inactive = mostly below about 6.7%
m5-HT2A agonist: agonists of mouse serotonin 5-HT2A receptor (HTR2A); P35363; CHO-K1 mHTR2A beta-arrestin complementation, luminescence; percent of 30 µM serotonin response; activation, % at 7.6 µM; actives 0.66% (n = 360,000);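 active = activation above a run cutoff, the mean activation of all tested compounds plus 3 SD, cut at about 14% in these data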;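 also: 0% = plate median of compound wells and 100% = 30 µM serotonin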
HDAC3 inhib: human HDAC3 inhibition | O15379 | recombinant HDAC3, fluorogenic peptide/trypsin coupled, fluorescence | inhibition, % at 8.3 µM | actives 0.15% (n = 320,000) | AID 2718; in the data active = inhibition above about 26%, passing the limit was not always enough; inconclusive = no clear call, values can overlap the other calls
Target sequence (O15379 whole entry, looked up): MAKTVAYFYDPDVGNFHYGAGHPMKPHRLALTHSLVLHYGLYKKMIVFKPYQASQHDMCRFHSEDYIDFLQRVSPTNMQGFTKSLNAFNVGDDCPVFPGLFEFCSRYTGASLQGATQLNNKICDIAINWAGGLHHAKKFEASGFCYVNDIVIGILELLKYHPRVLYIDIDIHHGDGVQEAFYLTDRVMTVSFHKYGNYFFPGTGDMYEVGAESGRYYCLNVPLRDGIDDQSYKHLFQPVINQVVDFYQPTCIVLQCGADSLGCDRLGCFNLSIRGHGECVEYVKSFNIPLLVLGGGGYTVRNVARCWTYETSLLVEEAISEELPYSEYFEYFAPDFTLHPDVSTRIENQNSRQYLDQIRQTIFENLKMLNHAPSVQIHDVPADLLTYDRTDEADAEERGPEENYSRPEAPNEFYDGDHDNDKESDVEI
* marks the source's active call; other numbers are inactive results.

For COc1ccc(O)c(C(=O)c2cnn(C(=O)c3cc(C)oc3C)c2)c1 the results were Fh CTSL1 inh 1, LANA-H2A inh -6, m5-HT2A agonist 3 and HDAC3 inhib -1.
CC(C)CC(NC(=O)C1CCC(C)CC1)C(=O)NCCN1CCOCC1 (configuration not stated) was read as Fh CTSL1 inh 60*, LANA-H2A inh 2, m5-HT2A agonist -1 and HDAC3 inhib -4.
`COc1cc(CN2CCC(Cc3ccccc3)CC2)cc(OC)c1OC` gave LANA-H2A inh 1, m5-HT2A agonist -11 and HDAC3 inhib -3.
Screening O=C1/C(=N\S(=O)(=O)c2cccs2)C([n+]2ccccc2)=C([O-])c2ccccc21 returned Fh CTSL1 inh 26*, LANA-H2A inh 1, m5-HT2A agonist -2 and HDAC3 inhib 6.
`CCCOc1ccc(NC(=O)CCC(=O)NC(C)c2ccccc2)cc1` (configuration not stated) gave Fh CTSL1 inh -7, LANA-H2A inh 0, m5-HT2A agonist -1 and HDAC3 inhib -4.
Screening CN1C(=O)C(O)(CC(=O)c2ccccc2O)c2cc(Br)ccc21 (configuration not stated) returned Fh CTSL1 inh 3, LANA-H2A inh 47*, m5-HT2A agonist -3 and HDAC3 inhib -3.
`O=C1c2ccccc2C(=O)N1c1cccc2cccnc12` gave Fh CTSL1 inh -2, LANA-H2A inh 1, m5-HT2A agonist 4 and HDAC3 inhib -2.
`CSc1ccccc1C(=O)NCc1ccc(C)cc1` gave Fh CTSL1 inh 0, LANA-H2A inh 1, m5-HT2A agonist 0 and HDAC3 inhib -6.
For O=C1c2ccccc2C(=O)N1CCCSc1nc2ccccc2o1 the results were Fh CTSL1 inh -5, LANA-H2A inh 15*, m5-HT2A agonist -4 and HDAC3 inhib 4.
`CC(C)C12CN3CC(C(C)C)(CN(C1)C3c1ccccc1)C2O` (configuration not stated) gave Fh CTSL1 inh -5, LANA-H2A inh 8.5*, m5-HT2A agonist 2 and HDAC3 inhib 2.
For N#CCCN(Cc1ccccc1)C(=O)CCC(=O)c1ccc(F)cc1 the results were m5-HT2A agonist -2.
Screening COc1cccc(OC)c1OCCCOc1c(OC)cccc1OC returned Fh CTSL1 inh -2, LANA-H2A inh 5, m5-HT2A agonist -7 and HDAC3 inhib -10.
CC1CCN(C(=O)COC(=O)Cn2cnc3ccccc32)CC1 was read as LANA-H2A inh -1, m5-HT2A agonist 6 and HDAC3 inhib -7.
`CCOC(=O)C1(Cc2ccccc2C(F)(F)F)CCN(CCCn2cccn2)CC1` gave Fh CTSL1 inh 5, LANA-H2A inh 14*, m5-HT2A agonist -8 and HDAC3 inhib 1.
For CCO[C@@H]1OC(C(=O)O)=C[C@H](c2ccc(Br)cc2)[C@H]1CCCO the results were Fh CTSL1 inh 0, LANA-H2A inh 7, m5-HT2A agonist 2 and HDAC3 inhib 41*.
`NC(=S)N/N=C/c1c[nH]c2ccccc12` gave Fh CTSL1 inh 102*, LANA-H2A inh -2, m5-HT2A agonist 2 and HDAC3 inhib 10.
For COc1ccc(CN=Cc2c(O)[nH]c3ccccc23)cc1 the results were Fh CTSL1 inh 21*, LANA-H2A inh 0, m5-HT2A agonist 1 and HDAC3 inhib 7.
For Cc1ccc(NC(=O)C2CCCN(S(=O)(=O)c3c(C)noc3/C=C/N(C)C)C2)cc1F (configuration not stated) the results were Fh CTSL1 inh 17*, LANA-H2A inh 0, m5-HT2A agonist -1 and HDAC3 inhib 6.
`CCC(C)(C)c1ccc(OCCCC[n+]2ccc(C)cc2)c(C(C)(C)CC)c1` gave Fh CTSL1 inh 8, LANA-H2A inh 8 and HDAC3 inhib 34*.
`CC1(C(=O)NS(=O)(=O)c2ccccc2Cl)CCN1C(=O)Cc1cc(F)ccc1F` (configuration not stated) gave m5-HT2A agonist 3.
CC(C)Cn1c(O)c2ccc(C(=O)N=NC(=O)c3cccnc3)cc2c1O was read as Fh CTSL1 inh -1, LANA-H2A inh -15, m5-HT2A agonist 4 and HDAC3 inhib -5.
`CCOC(=O)/C=C/C(=O)NNC(=O)c1ccccc1Cl` gave Fh CTSL1 inh 46*, LANA-H2A inh -1, m5-HT2A agonist 2 and HDAC3 inhib 8.
Screening CNc1nnc(C(F)(F)F)s1 returned Fh CTSL1 inh 5, LANA-H2A inh 16*, m5-HT2A agonist 1 and HDAC3 inhib 1.
`CCOC(=O)C1CCCN(S(=O)(=O)NC[C@H]2O[C@@H](n3cnc4c(N)ncnc43)[C@H](O)[C@@H]2O)C1` (some centres not stated) gave LANA-H2A inh active, m5-HT2A agonist 2 and HDAC3 inhib -3.
Screening Cc1ccc(C(=O)n2nc(-c3ccco3)nc2N)cc1 returned Fh CTSL1 inh -3, LANA-H2A inh -4, m5-HT2A agonist 5 and HDAC3 inhib 40*.
For COc1ccccc1C(=O)N(Cc1ccccc1)c1ccc(C)cc1 the results were Fh CTSL1 inh 4, LANA-H2A inh -10, m5-HT2A agonist 0 and HDAC3 inhib 7.
COc1ccc(S(=O)(=O)N2CCC(Nc3ccccc3Cl)CC2)cc1 was read as LANA-H2A inh 38*, m5-HT2A agonist 4 and HDAC3 inhib -8.
CCOc1ccc(N(CC(=O)Nc2cccc(N(C)S(C)(=O)=O)c2)S(=O)(=O)c2ccccc2)cc1 was read as Fh CTSL1 inh -3, LANA-H2A inh 25*, m5-HT2A agonist -7 and HDAC3 inhib 1.
For COCc1[nH]nc2c1C(c1ccsc1)C(C#N)=C(N)O2 (configuration not stated) the results were Fh CTSL1 inh -1, LANA-H2A inh 1, m5-HT2A agonist -2 and HDAC3 inhib 6.
Screening C[C@@H]1CCCCO[C@H](CN(C)Cc2ccc(C(=O)O)cc2)[C@@H](C)CN([C@H](C)CO)C(=O)c2cc(NC(=O)CCC(F)(F)F)ccc2O1 returned m5-HT2A agonist 7.
`CCOc1ccc2c(c1)c1nc3ccccc3nc1n2C` gave LANA-H2A inh 39*, m5-HT2A agonist 2 and HDAC3 inhib 0.
`Cn1c(=O)c2c(-c3ccccc3)n(-n3cnnc3)cc2n(C)c1=O` gave Fh CTSL1 inh 25*, LANA-H2A inh 4, m5-HT2A agonist -4 and HDAC3 inhib -1.
For C[C@]12CC[C@@H]3c4ccc(O)cc4C(=O)C[C@H]3[C@@H]1CC[C@@H]2O the results were Fh CTSL1 inh -9, LANA-H2A inh 3.5*, m5-HT2A agonist -1 and HDAC3 inhib -1.
`Cc1cnc(NC(=O)c2ccc(-c3nc4ccccc4s3)o2)s1` gave Fh CTSL1 inh 5, LANA-H2A inh 29*, m5-HT2A agonist -2 and HDAC3 inhib 6.
For COc1ccc(C(=O)Nc2cc(OC)ccc2OC)cc1 the results were Fh CTSL1 inh -1, LANA-H2A inh 3, m5-HT2A agonist 0 and HDAC3 inhib 3.
`CCN(CC)S(=O)(=O)c1ccc(N2CCOCC2)c(NC(=O)COc2ccc(OC)cc2)c1` gave LANA-H2A inh active, m5-HT2A agonist -7 and HDAC3 inhib -3.
Screening CN(CCO)c1cnccn1 returned Fh CTSL1 inh -6, LANA-H2A inh 14*, m5-HT2A agonist 5 and HDAC3 inhib -1.

Screening results as filed in PubChem.
